Measured values as given in PubChem BioAssay AID488815 (Broad Institute, 2010).
Potency and affinity values are given separately. Records with an inconclusive call do not appear. Active and inactive are the calls of the source. How the calls were made is not given here.

Target: CAAX prenyl protease 1 (Saccharomyces cerevisiae (strain ATCC 204508 / S288c)) (UniProt P47154)
Assay: yeast CAAX protease Ste24 inhibition – biochemical, S. cerevisiae, plate reader, cherry-pick, dose response (AID 488815)
Details: series mostly up to 10 µM

Sequence of CAAX prenyl protease 1 (Saccharomyces cerevisiae (strain ATCC 204508 / S288c)) (P47154 whole entry, looked up): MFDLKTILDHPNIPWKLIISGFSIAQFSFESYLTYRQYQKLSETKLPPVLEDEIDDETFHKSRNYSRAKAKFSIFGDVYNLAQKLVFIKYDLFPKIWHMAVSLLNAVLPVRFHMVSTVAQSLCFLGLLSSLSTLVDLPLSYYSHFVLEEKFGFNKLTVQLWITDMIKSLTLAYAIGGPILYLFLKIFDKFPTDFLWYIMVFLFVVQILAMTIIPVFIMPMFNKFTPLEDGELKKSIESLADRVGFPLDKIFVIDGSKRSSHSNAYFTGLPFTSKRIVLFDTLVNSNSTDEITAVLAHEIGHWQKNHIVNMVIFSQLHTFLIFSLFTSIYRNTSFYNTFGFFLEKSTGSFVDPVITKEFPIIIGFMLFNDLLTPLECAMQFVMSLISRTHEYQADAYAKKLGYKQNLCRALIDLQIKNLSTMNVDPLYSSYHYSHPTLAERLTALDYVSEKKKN

outcome, inactive:
Cn1c(CN2CCOCC2)c(C#N)c2ccccc21
COCCN1C(=O)/C(=C/c2ccc(Oc3ccc([N+](=O)[O-])cn3)c(OC)c2)SC1=Nc1ccccc1
COc1cccc(-c2nc(C#N)c(N3CCN(C(=O)c4ccco4)CC3)o2)c1
Cc1nc(N2CCOCC2)c2cc(-c3ccccc3)sc2n1
COc1cc(-c2nc3ccccn3c2/N=C/c2cccc(OC)c2O)ccc1O
CCN(C(=O)COC(=O)c1cc(-c2cccs2)nc2ccccc12)C1CCS(=O)(=O)C1 (stereo not given)
CCOC(=O)c1c(NC(=O)c2cccc(N3C(=O)CCC3=O)c2)sc(C)c1C
Clc1ccc(CN2CCc3c([nH]c4ccccc34)C2)cc1Cl
Cc1cccc2sc(N(CCN(C)C)C(=O)c3ccc4ccccc4c3)nc12
c1cnn(Cc2cnc(N3CCOCC3)s2)c1
c1ccc(CNc2nc(N3CCN(Cc4ccccc4)CC3)nc3ccccc23)cc1
Cc1cc(C)n2nc(CC(=O)NNC(=O)c3ccc(N(C)C)cc3)nc2n1
COc1ccc(/C=N/NC(=O)c2ccc(Cl)cc2)cc1COC(C)=O
CC(C)c1c(C(=O)N/N=C/c2cccc3ccccc23)nnn1-c1nonc1N
C=C(C)CSc1nc2sc3c(c2c(=O)n1-c1ccc(OC)cc1)CCN(C)C3
O=C(c1cnc(Cl)c(Cl)c1)N1CCC(Cc2ccccc2)CC1
O=C(CN(C1CCCCC1)C1CCCCC1)N1CCc2ccccc2C1
Cc1ccc(S(=O)(=O)CC(=O)N2CCN(c3ccccc3F)CC2)cc1
CCOc1ccc(NC(=O)CCSc2ccc(C)cc2)cc1
COc1ccc(C(CNC(=O)COc2cc(C)c(Cl)c(C)c2)N2CCCCC2)cc1 (stereo not given)
Cc1ccc(C(=O)N2N=C(c3ccccc3O)CC2c2ccccc2)cc1 (stereo not given)
CC1=C(C(=O)OCc2ccccc2)C(c2ccc(-c3ccccc3)cc2)NC(=O)N1CCCC(=O)O (stereo not given)
O=C(CC1(O)C(=O)N(C/C=C/c2ccccc2)c2ccccc21)c1ccccn1 (stereo not given)
C/C(CC1(O)C(=O)Nc2ccccc21)=N\O (stereo not given)
CCCC(=O)N1CCN(c2ccc(NC(=O)c3cc4ccccc4o3)cc2Cl)CC1
CN1CCN(Cc2c(C(=O)N/N=C/c3cccc(Br)c3)nnn2-c2nonc2N)CC1
CC(C)C(=O)Nc1cccc(NC(=S)NC(=O)C(c2ccccc2)c2ccccc2)c1
O=C1CN(S(=O)(=O)c2ccc([N+](=O)[O-])cc2)CC(=O)N1
CC(C)(C)C(=O)C[n+]1ccc(C(N)=O)cc1
COc1cccc(-c2cc(C(F)(F)F)n3ncc(S(=O)(=O)c4ccccc4)c3n2)c1
Cc1nc(N2CCOCC2)c2c(C)c(C(=O)Nc3ccc(C(F)(F)F)cc3)sc2n1
Cc1cc(C)n(Cc2ccc(NC(=O)c3ccc(COc4ccccc4Br)cc3)cc2)n1
Cc1ccc(OCCN2C(=O)C(=O)c3cc(C)ccc32)cc1
CC(C)C[C@H](NC(=O)c1nc[nH]c1C(=O)N1CCNCC1)C(=O)OCc1ccccc1
CN(C)S(=O)(=O)c1ccc(NC(=O)/C=C/c2ccccc2Cl)cc1
Cc1nc(N2CCCCC2)c2c(C)c(C(=O)Nc3ccccc3C(F)(F)F)sc2n1
COc1ccc(Cc2nc3ccc(C(=O)N4CCCC4)cc3o2)cc1
CC1(C)CC2CC(C)(CN2S(=O)(=O)c2ccc(N)cc2)C1 (stereo not given)
O=C(c1cc(-c2ccccc2)nc2ccccc12)N1CCN(c2ccccn2)CC1
COC(C[C@H](O)C[C@H](O)[C@@H](C)OCc1ccccc1)OC
